The source of these data is PubChem BioAssay AID777 (Sanford-Burnham Center for Chemical Genomics, 2007).

As usually defined, the inhibition is the relative decrease from the control value, in per cent.

In all, about 96,000 compounds went through this assay and about 19,000 (20%) were called active. The list is a sample of the results. A number with no mark means an inactive call.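 The calls were made as follows: active = blocking of liver enzyme CYP2C9 beyond about 50% at 5 µM (limit read from the data); inactive = the rest.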

Chain of Cytochrome P450 2C9 (Homo sapiens) (P11712 whole entry, looked up): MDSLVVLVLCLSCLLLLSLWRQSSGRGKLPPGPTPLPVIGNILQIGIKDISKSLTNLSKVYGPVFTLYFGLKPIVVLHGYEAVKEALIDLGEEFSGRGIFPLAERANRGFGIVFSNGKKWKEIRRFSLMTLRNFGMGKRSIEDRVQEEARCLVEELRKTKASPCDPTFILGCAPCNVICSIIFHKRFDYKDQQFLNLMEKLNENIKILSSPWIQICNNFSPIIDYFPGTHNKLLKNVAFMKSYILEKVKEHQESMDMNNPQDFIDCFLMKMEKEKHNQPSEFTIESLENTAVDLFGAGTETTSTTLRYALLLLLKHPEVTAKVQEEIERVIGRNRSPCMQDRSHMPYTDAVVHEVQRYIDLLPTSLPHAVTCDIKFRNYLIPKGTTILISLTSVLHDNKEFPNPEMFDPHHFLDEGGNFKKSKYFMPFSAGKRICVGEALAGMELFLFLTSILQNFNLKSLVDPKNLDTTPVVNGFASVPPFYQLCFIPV

The assay has as its target Cytochrome P450 2C9 (Homo sapiens) (UniProt P11712). Nature of the assay: blockers of cytochrome P450 2C9 activity – biochemical, luminescence, ADME assay, primary screen (AID 777). The settings on record: CYP2C9 Supersomes, luciferin-H conversion, at 5 µM, hits give high values.
In the case of `O=C(O)C1CCCCC1C(=O)Nc1ccc(Cl)cc1` (centres undefined), the inhibition was 9.3%.
For `CCc1ccc(NC(=O)CSc2nc3ccccc3c(=O)n2CCN2CCOCC2)cc1` the value was 47.5%.
Next, `CCN1C(=O)/C(=C\N2CCOCC2)SC1=S`: 8.1%; `S=c1[nH]nc(CSCc2ccc(Cl)cc2Cl)n1-c1ccccc1`: 76.5% (active).
For `O=C(Nc1ccc(Cl)cc1)c1ccsn1` the value was -4.3%.
Consider `O=C(Nc1ccccc1)N(Cc1cccnc1)Cc1ccco1`, for which the inhibition is 35.5%.
For `Cn1cnc2c1c(=O)n(Cc1c(Cl)cccc1Cl)c(=O)n2C` the value was 32.6%; for `CCOC(=O)C1Sc2[nH]c(=O)sc2C(c2ccc(Cl)cc2)C1C(=O)OCC` (centres undefined), 5.6%.
Next, `COc1ccc(NC2CC(=O)N(C)C2=O)cc1` (centres undefined): 1.8%.
Next, `Cc1cc(OC(=O)c2ccc(Cl)cc2)cc(=O)n1C`: 32%; `Cc1cc(C)c(S(=O)(=O)c2ccccc2)c(OC(=O)c2c(F)cccc2Cl)n1`: 32.9%.
For `Cc1ccc(S(=O)(=O)NCc2csc(C)n2)c(C)c1`, the inhibition is 9.2%.
For `O=C(c1ccc2c(c1)OCO2)N1CCN(C(=O)c2ccco2)CC1` the value was 15.8%; for `CCOC(=O)N1CCN(C(=O)c2cn(C)c3ccc(S(=O)(=O)N4CCCC4)cc3c2=O)CC1`, -6.2%.
Consider `CC(C)OC(=O)CN1C(=O)c2ccccc2C1=O`, for which the inhibition was 4.9%.
For `CCOC(=O)c1ccn(-c2nc(-c3ccco3)cc(C(F)(F)F)n2)n1` the value was 62% (active); for `COC(=O)c1sccc1-n1cccc1C(=O)C(=O)N1CCCCC1`, 7.3%.
For `CCC(C)c1ccc(O)c(/C=N/O)c1` (centres undefined) the value was 13.7%; for `CCc1c(C)sc(NC(=O)OC)c1C(=O)N1CCOCC1`, -10.7%; for `COc1cccc(N(CC(=O)NCCSc2ccccn2)S(C)(=O)=O)c1`, 38.4%.
Next, `Cc1ccc(S(=O)(=O)Nc2nc(C)cc(-n3nc(C)cc3C)n2)cc1`: 29.1%.
On to `O=C(Cn1nc(C(F)(F)F)c2c1CCC2)NCc1ccc(F)cc1`, for which the inhibition is -216%.
For `Cc1ccc2nc(/C(C#N)=C\c3ccc(OC(=O)c4cccs4)cc3)[nH]c2c1` the value was 81.3% (active); for `CCOc1cccc(NC(=O)C2CCCN(S(=O)(=O)c3ccc(OC)cc3)C2)c1` (centres undefined), 21.3%; for `COc1ccccc1C(=O)Nc1ccc(NC(=O)c2ccco2)c(C)c1`, -177%.
For `O=C(CSc1nc2cc3c(cc2c(=O)n1CCC1=CCCCC1)OCO3)NCc1ccco1` the value was 8.9%.
Next, `CCOCCCNC(=O)c1c[nH]c2cc(C)ccc2c1=O`: -8.1%.
In the case of `COc1ccccc1CSc1nc2ccccc2[nH]1`, the inhibition is 43.6%.
For `C=CCn1c(COc2ccccc2F)nnc1SCC(=O)N1CC(=O)Nc2ccccc21` the value was 12.5%.
Next, `Cc1ccc(-c2nc(CS(=O)CC(=O)N3CCN(c4ncccn4)CC3)c(C)o2)cc1` (centres undefined): 79% (active); `COC(=O)c1ccc(Sc2ccc(F)cc2)c(N)c1`: 43.1%.
For `O=C(NCc1ccc(Cl)cc1)c1cc(=O)nc2sc(-c3ccccc3)nn12` the value was 2.9%; for `COc1cc2c(cc1OC)C(c1ccc(C)o1)CC(=O)N2` (centres undefined), -9%; for `CC(C)Oc1ccc(Oc2ccc(C(F)(F)F)cn2)cc1`, 23.3%.
For the molecule `CCC(c1nnnn1Cc1ccco1)N(Cc1cc2cc(OC)ccc2[nH]c1=O)C1CCCCC1` (centres undefined), the inhibition is 58.2% (active).
For `CCC(CC)C(=O)Nc1cc(C(=O)OC)cc(C(=O)OC)c1` the value was 9%; for `Cc1ccnc(N2CCCC(C(=O)Nc3cc(F)ccc3C)C2)n1` (centres undefined), 90.4% (active).
`CCOc1cc(CN2CCN(C(=O)CC(C)C)CC2)ccc1OC`: the inhibition was -24.7%.
Regarding `COc1ccc(NC(=O)CSc2nnc(-c3cccs3)n2Cc2ccco2)cc1OC`, the inhibition was 30.5%.
For `Cc1ccc(NC(=O)N2CCC(C(=O)NCc3ccc(F)cc3)CC2)cc1` the value was 34%; for `CCn1c(Cc2cccs2)nnc1SCC(=O)c1ccc(C)cc1`, 78.7% (active); for `Nc1cc(=O)nc(SCc2ccccc2)n1Cc1ccco1`, 7.5%.
Next, `Nc1ccc(C(=O)OCC(=O)NC2CCCc3ccccc32)cc1[N+](=O)[O-]` (centres undefined): -4.1%; `CCOC(=O)N1CCN(C(c2cccnc2)c2ccc3cccnc3c2O)CC1` (centres undefined): 32.6%; `COCCn1c(CN2CCC(Cc3ccccc3)CC2)nc2c1c(=O)n(C)c(=O)n2C`: 54.2% (active).
For `FC(F)(F)c1cccc(-c2cc3ccccc3nc2N2CCCC2)c1` the value was 11.5%; for `COC(=O)CN(C(=S)Nc1ccc(Cl)cc1)C1CC(=O)N(c2ccc(OC)cc2)C1=O` (centres undefined), 43.6%.
Regarding `COc1ccc(C)cc1NC(=O)CCS(=O)(=O)c1cccc2nonc12`, the inhibition was 34.9%.
For `CCC(=O)c1c[nH]c(C(=O)NCC2CCCO2)c1` (centres undefined) the value was -7%; for `O=C(Nc1ncc2c(n1)CC(c1ccco1)CC2=O)c1ccc(Cl)cc1` (centres undefined), 31.2%.
Next, `COc1ccccc1N(C)S(=O)(=O)c1ccc(C(=O)N2CCC(C(N)=O)CC2)cc1`: 53.8% (active); `O=C(CCCCCn1c(=O)[nH]c2ccccc2c1=O)NCCc1c[nH]c2ccccc12`: 63.8% (active); `O=C(CCc1ccccc1)NCc1cccnc1`: 15.7%.
Next, `Cc1cccc(-n2c(O)c(C=Nc3ccccc3N)c(=O)[nH]c2=O)c1`: 0.2%; `CN(CC#CCC(c1ccccc1)c1ccccc1)C(C)(C)C`: 25.6%; `O=C(NCCCNCc1ccccc1)c1ccc(/C=N/O)nc1`: -11.5%.
Consider `Cc1ccc(S(=O)(=O)NCCN2CCOCC2)cc1C`, for which the inhibition is 21.9%.
For `CC(=O)Nc1ccc(N2C(=O)CCC2=O)cc1C` the value was 16.4%; for `O=C(CSc1nnc(-c2ccc(NS(=O)(=O)c3ccccc3)cc2)o1)NCC1CCCO1` (centres undefined), 92.2% (active).
For `O=C(CS(=O)(=O)Cc1ccccc1)NCC1CCCO1` (centres undefined) the value was -17.4%; for `COC(=O)c1cc(NC(=O)CC2C(=O)NCCN2C(=O)c2ccc(F)cc2)cc(C(=O)OC)c1` (centres undefined), 46.6%.
For `Cc1nc2ccc(C(=O)O)cc2[nH]1` the value was 14.9%.
Regarding `O=C(CSCc1cccs1)N1CCCC1`, the inhibition is -22.8%.
Next, `CCNS(=O)(=O)c1ccc(NC(=O)Nc2cccc(OC)c2)cc1`: 59.5% (active); `COC(=O)CSC1=C(C#N)C(c2ccccc2OC)C(C(=O)OC)C(=O)N1` (centres undefined): 24%.
For `Cc1noc(C)c1C(=O)Nc1ccccn1` the value was 3.8%.
With `CCOc1ccc(Cn2nnc(C(=O)NCc3ccccc3)c2N)cc1`, the inhibition was -2.2%.
In the case of `O=S(=O)(N/N=C\c1cccn1-c1ccccc1)c1ccc2ccccc2c1`, the inhibition is -71.5%.
Next, `Cc1[nH]c2ccc(S(N)(=O)=O)cc2c1C`: -42.1%; `Cc1ccc(C(=O)NC2CC(C)(C)NC(C)(C)C2)c(C)c1`: -6.6%; `O=C1/C(=C/c2cccs2)CCc2ccccc21`: 72.8% (active).
Next, `Cc1ccccc1NC(=O)Cc1nnc(SCC(=O)N2CCN(c3ccccc3)CC2)n1C`: 13.3%.
Turning to `COc1ccc2c(CC(=O)Nc3nnc(C4CC4)s3)coc2c1`, the inhibition was 24.7%.
Consider `Cc1nnc(NC(=O)CSc2nccn2-c2cccc(C)c2C)s1`, for which the inhibition was 39.9%.
Next, `CCOC(=O)c1cn(CC(=O)Nc2ccc(C(C)C)cc2)nn1`: 17.6%; `O=C(CCCOc1ccccc1)Nc1cccc(C(=O)O)c1`: 9.5%; `COc1cc(C2CC(=O)N3CN(Cc4ccccc4)CSC3=C2C#N)ccc1OCc1ccccc1` (centres undefined): 86.4% (active).
Regarding `COC(=O)c1cccc(NC(=O)CSc2nc(C)cc(=O)[nH]2)c1`, the inhibition is 42.6%.
Next, `O=C(CSc1ncccn1)NC(=O)NCc1ccccc1`: 5.8%.
For `C#CCN1C(=O)C(O)(CC(=O)c2cc(OC)ccc2OC)c2ccccc21` (centres undefined) the value was 30.3%; for `CCOC(=O)c1c(NC(C)=O)sc2c(O)c(Br)ccc12`, 55% (active); for `CCOC(=O)Cn1c(-c2cccnc2Cl)nc2ccccc21`, 10.6%.
For `CCC(C(=O)Nc1ncccn1)(C(F)(F)F)C(F)(F)F` the value was -8.6%; for `O=C(c1ccccc1)c1cccn1CC(=O)N1CCN(c2ccc(F)cc2)CC1`, -62.9%; for `Brc1ccc(OCCn2ccnc2)cc1`, 72.1% (active).
Turning to `CCC(=O)N1c2ccc(S(=O)(=O)CCC(=O)N3CCN(c4ccccc4)CC3)cc2CC1C` (centres undefined), the inhibition was 49%.
Next, `Cc1ccc(NC(=O)CS(=O)CC(=O)N(c2ccccc2)C(C)C(=O)NC2CCCC2)cc1` (centres undefined): 77.9% (active); `CC(=O)Oc1cccc(N2C(=O)CC(Nc3ccc(N4CCOCC4)cc3)C2=O)c1` (centres undefined): 19.9%; `CC(C)N(c1ccccc1)c1ncnc(NCCC(=O)O)c1[N+](=O)[O-]`: -1.4%.
For `COc1ccc(CCNC(=O)CN(c2ccccc2)S(C)(=O)=O)cc1OC` the value was 4.9%.
Next, `Cc1nc(NCc2ccccc2)c(C(N)=O)c2c1COC(C)(C)C2`: 2.7%; `CCc1c(O)nc(SCC(=O)N2CCCCC2)n(-c2ccccc2C)c1=O`: 4.6%; `C=CCCC(=O)Nc1nc(C)c(-c2csc(Nc3ccc(Cl)cc3)n2)s1`: 38.2%.
With `O=C(N/N=C/C=C/c1ccccc1)C1CC1(c1ccccc1)c1ccccc1` (centres undefined), the inhibition is 99.5% (active).
For `O=[N+]([O-])c1cccc(-c2nnc3c4ccccc4c4ccccc4n23)c1` the value was 11.9%.
Next, `O=C(CN1CCN(S(=O)(=O)c2ccc3ccccc3c2)CC1)NC(=O)NC1CCCCC1`: -18.3%; `CC/C(=N/Nc1ccccc1)c1cnnc(SC)n1`: 59% (active).
Next, `Cn1c(=O)cc(SCC(=O)N2CCN(C(=O)c3ccco3)CC2)c2ccccc21`: -14%; `COc1cccc(C(=O)Nc2ccc(N3CCCC3)cc2)c1`: 11.9%.
